Some test systems named below: SK-MEL-2 melanoma; EKVX NSCLC; SN12C renal; UO-31 renal; ACHN renal; CAKI-1 renal; A498 renal; CCRF-CEM leukemia; MOLT-4 leukemia.
Common to all, as to assay: NCI-60 one-dose screen, 48 h (100 = growth as untreated, 0 = no growth, -100 = all killed)
Common to all, as to details: 10 µM unless noted

SMILES strings stand for the structures. The panel holds about 83,000 compounds, 20% with a hit somewhere; the sample as a whole holds those more often.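 In brief: 96-well plates, 48 h treatment, single concentration, percent growth endpoint.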 Unmarked numbers belong to inactive results. Active and inactive are the calls of the source. The calls were made as follows: active = growth percent below 10; inactive = the rest.

As to `CC[C@H](CC[C@@H](C)[C@H]1CC[C@H]2[C@@H]3CC(=O)C4=CC(=O)/C(=C/c5ccc([N+](=O)[O-])cc5)C[C@]4(C)[C@H]3CC[C@]12C)C(C)C`, the growth with SK-MEL-2 melanoma is 114%; in the assay with EKVX NSCLC it was 109%; in the assay with SN12C renal it was 98.4%; with UO-31 renal, 79.6%; with ACHN renal, 93.9%; in the assay with CAKI-1 renal, 90.8%. Besides, the figures for the growth with A498 renal, in the assay on CCRF-CEM leukemia and with MOLT-4 leukemia were 108%, 56.1% and 84.3%, respectively.

Consider `CCN(CC)CCOc1ccc(C(=C(C)c2ccc(OC)cc2)c2ccc(OCCN(CC)CC)cc2)cc1`, for which the growth was -36.7% (active) in the assay on SK-MEL-2 melanoma; 39.1% in the assay with EKVX NSCLC; 34.6% in the assay with SN12C renal; -75.1% (active) in the assay on UO-31 renal; -34.1% (active) in the assay on ACHN renal; -18.2% (active) with CAKI-1 renal. For the same molecule, the growth in the assay on A498 renal is -29% (active); with CCRF-CEM leukemia, -10.8% (active); in the assay with MOLT-4 leukemia it was 1.17% (active).

In the case of `CCOC(=O)C(=O)Nc1ccc2c(ccn2C(=O)c2cccc(F)c2)c1`, the growth is 99.8% in the assay on SK-MEL-2 melanoma; 82.8% with EKVX NSCLC; 101% in the assay on SN12C renal; 88.2% with UO-31 renal; 80.2% in the assay on ACHN renal; 92.7% with CAKI-1 renal. Besides, the growth in the assay on A498 renal is 84.2%; in the assay on CCRF-CEM leukemia, 2.8% (active); with MOLT-4 leukemia, 107%.

As for `Cc1cc(=O)oc2cc(OCCCOc3ccc(/C=C/C(=O)Nc4ccc(Br)cc4)cc3)ccc12`, the growth in the assay with SK-MEL-2 melanoma was 91.1%; with EKVX NSCLC it was 91.6%; with SN12C renal, 89.9%; in the assay with UO-31 renal it was 82.3%; in the assay on ACHN renal it was 46.7%; in the assay with CAKI-1 renal it was 104%. Further, the growth was 82.9% with A498 renal, 83.6% in the assay with CCRF-CEM leukemia and 96.4% in the assay on MOLT-4 leukemia.

As to `Cc1ccc2c(n1)C(=O)C(Cl)=C(Nc1ccc(C(=O)OC(C)(C)C)cc1)C2=O`, the growth is 116% [9.25 µM] in the assay with SK-MEL-2 melanoma; 76.5% [9.25 µM] in the assay with EKVX NSCLC; 88% [9.25 µM] in the assay with SN12C renal; 46.4% [9.25 µM] in the assay with UO-31 renal; -21.5% [9.25 µM] (active) in the assay with ACHN renal; -34.8% [9.25 µM] (active) in the assay on CAKI-1 renal. Moreover, the growth with A498 renal was 110% [9.25 µM]; in the assay with CCRF-CEM leukemia it was -23.2% [9.25 µM] (active); with MOLT-4 leukemia, -6.96% [9.25 µM] (active).

Take `CC(C)(C)OC(=O)Nc1ccc(-c2cccc(Oc3ccc4nnc(Cl)n4n3)c2)cc1`: the growth with SK-MEL-2 melanoma was 65.8%; in the assay with EKVX NSCLC, 86.7%; in the assay with SN12C renal, 78.7%; with UO-31 renal, 67.6%; in the assay on ACHN renal, 88%; in the assay with CAKI-1 renal it was 83.6%. Further, the results for the growth in the assay on A498 renal, in the assay with CCRF-CEM leukemia and in the assay on MOLT-4 leukemia were 70.1%, 60.4% and 46.3%, respectively.

Take `O=C(Nc1ccc(N2CCOCC2)cc1)Nc1ccc2c(ccn2C(=O)c2cccc(F)c2)c1`: the growth in the assay with SK-MEL-2 melanoma is 77.2%; in the assay with EKVX NSCLC it was 73.9%; in the assay with SN12C renal, 74.2%; in the assay with UO-31 renal it was 102%; in the assay with ACHN renal, 61.8%; with CAKI-1 renal it was 42.3%. The growth in the assay with A498 renal was 87.7%; in the assay with CCRF-CEM leukemia, 82.4%; with MOLT-4 leukemia, 83.6%.

With `COc1cc2oc(-c3cccc(NC(=O)[C@@H](N)C(C)C)c3)cc(=O)c2c(OC)c1OC`, the growth in the assay with SK-MEL-2 melanoma is 102%; in the assay on EKVX NSCLC, 98.4%; in the assay with SN12C renal, 101%; in the assay with UO-31 renal it was 76.3%; in the assay on ACHN renal, 100%; with CAKI-1 renal, 91.1%. The results for the growth in the assay on CCRF-CEM leukemia and in the assay on MOLT-4 leukemia were 97.9% and 99.9%, respectively.

As for `O=C(CSc1nc2ccccc2c(=O)n1-c1ccccc1)N/N=C/c1ccc(Oc2ccc(Br)cc2)cc1`, the growth is 93% with SK-MEL-2 melanoma; 60.7% in the assay with EKVX NSCLC; 40.7% with SN12C renal; 91.5% in the assay on UO-31 renal; 91.4% in the assay on ACHN renal; 70.8% in the assay on CAKI-1 renal. Besides, the growth was 82.3% in the assay with A498 renal, 56.9% in the assay on CCRF-CEM leukemia and 55.5% in the assay with MOLT-4 leukemia.

Take `CN1CCN(Cc2ccc(NC(=O)c3cncc(C#Cc4cnc5ccc(O[C@@H]6CCOC6)nn45)c3)cc2C(F)(F)F)CC1`: the growth in the assay on SK-MEL-2 melanoma was -78.3% (active); in the assay with EKVX NSCLC, -85.8% (active); with SN12C renal, -77.4% (active); in the assay on UO-31 renal it was -91.8% (active); in the assay on ACHN renal, -100% (active); with CAKI-1 renal it was -96.8% (active). Also, the growth was -94.7% (active) in the assay on A498 renal, -15.8% (active) in the assay on CCRF-CEM leukemia and -26% (active) in the assay with MOLT-4 leukemia.

As to `CN1CCN(c2ccc(Nc3nc(NCCCNS(=O)(=O)c4ccc(Cl)cc4)c4sccc4n3)cc2)CC1`, the growth in the assay on SK-MEL-2 melanoma is -9.34% (active); with EKVX NSCLC, 50.8%; in the assay with SN12C renal it was 36.7%; in the assay on UO-31 renal, -58.9% (active); in the assay on ACHN renal it was 6.32% (active); in the assay on CAKI-1 renal it was 10.8%. Also, the growth with A498 renal was 19.7%; in the assay on CCRF-CEM leukemia it was 13%; with MOLT-4 leukemia it was 4.92% (active).

As for `Cc1cc(NS(=O)(=O)c2ccc(NC(=O)CSc3nc4ccccc4c(=O)n3-c3ccccc3)cc2)no1`, the growth in the assay on SK-MEL-2 melanoma was 109%; in the assay with EKVX NSCLC, 96.8%; in the assay on SN12C renal it was 101%; with UO-31 renal, 85.9%; in the assay on ACHN renal, 98.1%; in the assay with CAKI-1 renal, 94.9%. The growth in the assay on A498 renal is 99.6%; with CCRF-CEM leukemia, 96.8%; in the assay with MOLT-4 leukemia, 107%.

Regarding `CCCc1cc2cc(-n3nc(CC)c4c3CC(C)(C)CC4=O)cc(NC3CCC(O)CC3)c2c(=O)[nH]1` (stereo not given), the growth in the assay with SK-MEL-2 melanoma was 53.1%; in the assay on EKVX NSCLC it was 52.4%; in the assay on SN12C renal, 7.81% (active); with UO-31 renal, 14.1%; in the assay with ACHN renal, 8.86% (active); with CAKI-1 renal, 19.6%. Also, the growth in the assay with CCRF-CEM leukemia was 21.8%; in the assay on MOLT-4 leukemia it was 15.3%.

The values above are taken from PubChem BioAssay (NCI).
